From article PMC5540273 (PLoS ONE, 2017)

Key:
Conditions in all cases: concentration: 1 μM, replicates: in singlicate; n = 1
CAMK1 = test system: CAMK1
CAMK2A = test system: CAMK2A
CAMK2B = test system: CAMK2B
CAMK2D = test system: CAMK2D
CAMK2G = test system: CAMK2G
CAMK4 = test system: CAMK4
CAMKK1 = test system: CAMKK1
CAMKK2 = test system: CAMKK2
CASK = test system: CASK
CDC2L1 = test system: T1, CDC2L1
T1 construct: gene CDK11B
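Also: KINOMEscan kinase panel screen.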

| SMILES | %Inh (CAMK1) | %Inh (CAMK2A) | %Inh (CAMK2B) | %Inh (CAMK2D) | %Inh (CAMK2G) | %Inh (CAMK4) | %Inh (CAMKK1) | %Inh (CAMKK2) | %Inh (CASK) | %Inh (CDC2L1) |
| --- | --- | --- | --- | --- | --- | --- | --- | --- | --- | --- |
| COc1ccc(-c2coc3ccc(-c4nnc(SCc5ccc(OC)c(C(F)(F)F)c5)o4)cc23)cc1 | 0% | 0% | 1% | 7% | 0% | 12% | 1% | 2% | 1% | 0% |
| O=C(Nc1cccc(-c2nn3ccccc3c2-c2ccnc(Nc3cccc(F)c3)n2)c1)c1c(F)ccc(F)c1Cl [GSK357952] | 12% | 0% | 0% | 0% | 0% | 13% | 0% | 0% | 4% | 0% |
| Cc1occc1-c1ncc(OC[C@@H](N)Cc2c[nH]c3ccccc23)cc1-c1ccc2[nH]nc(C)c2c1.O=C(O)C(F)(F)F [GSK682037] | 25% | 20% | 27% | 47% | 52% | 0% | 19% | 16% | 11% | 0% |
| CNC(=O)c1ccccc1Nc1nc(Nc2ccc(N3CCOCC3)cc2)ncc1Cl.Cl [GSK1576028] | 77% | 25% | 14% | 22% | 49% | 0% | 93.2% | 95% | 71% | 16% |
| O=C(Nc1n[nH]c2cc(-c3ccoc3)ccc12)C1CC1 [SB-738481] | 0% | 8% | 0% | 14% | 25% | 0% | 2% | 18% | 0% | 0% |
| COc1ccc(CNC(=O)NC2CCN(c3ccnc(Nc4ccc(F)cc4)n3)CC2)cc1 [GSK1379788] | 10% | 0% | 0% | 8% | 16% | 0% | 2% | 16% | 0% | 0% |
| CC(=O)Nc1nc2cnc(Nc3cc(NC(=O)c4cccc(C5(C#N)CC5)c4Cl)ccc3C)nc2s1 | 35% | 13% | 0% | 0% | 10% | 0% | 14% | 12% | 0% | 43% |
| Cl.Cl.NCC(NC(=O)c1cc(-c2ccccc2)c(-c2ccnc3[nH]ccc23)s1)c1ccccc1 (stereo not shown) [GSK1321561] | 4% | 0% | 0% | 5% | 0% | 0% | 15% | 10% | 13% | 0% |
| CN1CCN(CCCNc2nccc(-c3c(-c4ccc(F)cc4)nn4cc(C(F)(F)F)ccc34)n2)CC1 [GW621581] | 5% | 0% | 0% | 0% | 0% | 0% | 0% | 0% | 0% | 0% |
| Cn1cc(-c2ccc3c(c2)CCN3C(=O)Cc2cccc(F)c2)c2c(N)ncnc21 [GSK2603358] | 79% | 0% | 0% | 16% | 34% | 0% | 26% | 29% | 17% | 0% |
| CC(C)c1nc(-c2cccc(NS(=O)(=O)c3c(F)cccc3F)c2F)c(-c2ccnc(Nc3ccc(N4CCOCC4)nc3)n2)s1 [GSK2008607] | 81% | 0% | 0% | 3% | 29% | 65% | 55% | 15% | 0% | 12% |
| CCn1c(-c2nonc2N)nc2c(C#CC(C)(C)O)ncc(OCCCCN)c21.O=C(O)C(F)(F)F.O=C(O)C(F)(F)F [GSK507274] | 31% | 0% | 0% | 4% | 19% | 50% | 0% | 0% | 19% | 0% |
| Cc1cccc(NC(=O)Nc2ccc(Oc3ncnc4ccn(C)c34)cc2)c1 | 0% | 0% | 0% | 0% | 0% | 0% | 0% | 0% | 0% | 0% |
| Oc1cc(Nc2ccnc3cc(I)ccc23)ccc1F [GW552771] | 19% | 0% | 0% | 0% | 0% | 0% | 8% | 0% | 18% | 0% |
| COC(=O)Nc1nc2ccc(Oc3ccc(NC(=O)Nc4cc(C(F)(F)F)ccc4F)cc3)cc2n1C.Cl [GW692089] | 0% | 0% | 0% | 0% | 3% | 0% | 4% | 0% | 1% | 0% |
| Cl.Cl.NCC(C(=O)Nc1cc(Br)c(-c2ccnc3[nH]ccc23)s1)c1ccccc1 (stereo not shown) [GSK1269851] | 0% | 100% | 100% | 8% | 12% | 0% | 8% | 0% | 25% | 1% |
